Laboratory results as given in ChEMBL document CHEMBL1157539, “Thousands of chemical starting points for antimalarial lead identification” (Nature, 2010).

What follows are compounds tested on Plasmodium falciparum (assay: GSK_TCMDC: Inhibition of Plasmodium falciparum Dd2 in whole red blood cells, using parasite LDH activity as an index of growth. Test compounds present at 2uM).
Assay type: functional
`O=C(/C=C/c1ccc(C(F)(F)F)cc1)NCCCCCN1CCN(C(=O)Nc2ccc(F)c(Cl)c2)CC1` gave an Inhibition of 0%.
`Cc1cccc(-c2cccc(CNc3nc(NCCc4ccc(O)cc4)nc(N4CCNCC4)n3)c2)c1.O=C(O)C(F)(F)F` showed an Inhibition of 0%.
`COc1ccc(Cl)cc1NC(=O)CN(C)C(=O)c1cnn(-c2ccccc2)n1` was tested, and the Inhibition was 99%.
Compound `COc1ccccc1CCNc1ncc(F)c(N[C@@H](Cc2ccccc2)C(=O)NCCc2ccccc2)n1.O=C(O)C(F)(F)F` has an Inhibition of 83%.
`COc1ccc(-c2ccc(NC(=O)c3ccc(Cl)cc3)cc2)cc1CN1CCC(O)CC1.O=C(O)C(F)(F)F` was tested, and the Inhibition was 15%.

Each compound was assayed on HepG2 (assay: GSK_TCMDC: Percent inhibition of human HepG2 cell line. Test compounds present at 10uM.).
Assay type: functional
`Oc1cc(Nc2ccnc3cc(-c4cccc(CN5CCOCC5)c4)ccc23)c(F)cc1Cl` gave an Inhibition of 12%.
Compound `CCCCCCOc1ccc(C(=O)N(Cc2ccccc2)c2c(-c3ccccc3)nc3cc(C)ccn23)cc1` has an Inhibition of 0%.
With `CC(C)(C)SCC(O)Cn1c2ccc(Br)cc2c2cc(Br)ccc21` (stereo not given) the Inhibition was 4%.
In the case of `CN1CCN(c2ccc(CNc3ccc4ncc(-c5cccc(OC(F)(F)F)c5)n4n3)cc2)CC1`, the Inhibition is reported as 25%.
Compound `N#Cc1ccc(CN2CCC(Oc3ccc(NC(=O)c4ccco4)cc3Cl)C2)cc1.O=C(O)C(F)(F)F` (stereo not given) has an Inhibition of 13%.
`COc1ccc(/C=C/C(=O)N2CCc3cc4nccc(N5CCN6CCC[C@H]6C5)c4cc32)cc1` showed an Inhibition of 0%.
With `O=C(Nc1ccc(C(F)(F)F)cc1)c1cccc(S(=O)(=O)NC2CCN(CC3CCCCC3)CC2)c1.O=C(O)C(F)(F)F` the Inhibition was 18%.
Work on `Cc1cccc2nc(-c3cccc(-c4cccc(NC(=O)c5cnccc5C(F)(F)F)c4)c3)[nH]c12` yielded an Inhibition of 7%.
For `C[C@H](Cc1ccc(OCCCCCCCOc2ccc(C[C@@H](C)NC[C@H](O)c3cccc(Cl)c3)cc2)cc1)NC[C@H](O)c1cccc(Cl)c1.Cl`, the Inhibition was 99%.
`CC(C)c1cccc(OCC2CCN(c3ncc(C(=O)Nc4ccccc4)cc3Cl)CC2)c1` was tested, and the Inhibition was 9%.
With `N[C@@H](Cc1cc(I)c(Oc2ccc(O)c(C(=O)O)c2)c(I)c1)C(=O)O` the Inhibition was 57%.
Work on `CC1(C)CCCN(C(=O)c2cccc(-n3nc(-c4ccc(Cl)cc4)cc3N)c2)C1` yielded an Inhibition of 13%.
For `CCCc1ccccc1Nc1nc(C)cc(N(CC)CCCN2CCCCC2)n1.O=C(O)C(F)(F)F`, the Inhibition was 27%.
With `CCc1cn(CC(=O)N(CCOc2ccc(-c3ccc(C(F)(F)F)cc3)cc2)CCN(CC)CC)c(SCc2ccc(F)cc2)nc1=O` the Inhibition was 46%.
Compound `O=C1NC(c2ccc(N3CCCCCC3)cc2)Nc2ccccc21` (stereo not given) has an Inhibition of 19%.
`Cc1cc(C)c(O)c(-c2cc(C(=O)Nc3ccc(S(=O)(=O)N4CC(C)OC(C)C4)cc3)[nH]n2)c1` (stereo not given) gave an Inhibition of 31%.
Work on `Cl.NC(=O)Nc1ccc2cn[nH]c2c1` yielded an Inhibition of 4%.
With `Cc1cc(-c2nc3ccc(C(=O)NCc4ccccc4)cc3n2C2CCN(C(=O)c3ccc(-c4ccccc4)cc3)CC2)ccn1` the Inhibition was 36%.
`CC(C)c1ncc(-c2ccncc2)c(C2CCC(CNC(=O)c3ccncc3)CC2)n1` (stereo not given) gave an Inhibition of 0%.
Compound `CNC(=O)c1cc(F)c(F)cc1Nc1nc(Nc2cccc(CS(C)(=O)=O)c2)ncc1Cl.O=CO` has an Inhibition of 52%.
`Cc1cc(=NN=Cc2cccc(Cl)c2)c2ccccc2[nH]1` was tested, and the Inhibition was 22%.
`COc1ccc(NS(=O)(=O)c2ccc(C(=O)Nc3ccc(OC(F)(F)F)cc3)cc2)cc1N1CCN(CC2CC2)CC1.O=C(O)C(F)(F)F` showed an Inhibition of 18%.
`Cc1ccccc1Nc1nc(NCCCO)c2ccccc2n1.Cl` was tested, and the Inhibition was 0%.
Work on `O=C(Nc1cccc(OC2CCN(Cc3ccc(F)cc3)CC2)c1)c1ccc(C(F)(F)F)cc1.O=C(O)C(F)(F)F` yielded an Inhibition of 28%.
Work on `C[C@@H]1CC[C@H](NC(=O)[C@H](CC2CCCC2)NC(=O)N2CCNCC2)C(=O)CN1S(=O)(=O)c1ccccn1.O=C(O)C(F)(F)F` yielded an Inhibition of 5%.
`CCOC(=O)c1ccc(NC(=O)N[C@@H](Cc2ccc(O)cc2)C(=O)NC2CCN(Cc3ccc4c(c3)OCO4)CC2)cc1.O=C(O)C(F)(F)F` was tested, and the Inhibition was 0%.
Work on `CC(C)(CNC(=O)[C@@H]1CCCN(Cc2ccc(Cl)cc2)C1)c1nc(-c2ccc(Cl)c(O)c2)c(-c2ccncc2)[nH]1.Cl` yielded an Inhibition of 66%.
Work on `CN(C)Cc1cccc(-c2ccc(NC(=O)c3ccc4c(=O)n(CCN5CCCCC5)cnc4c3)cc2)c1` yielded an Inhibition of 23%.
`COCC(C)n1c(SCC(=O)Nc2cc(C(F)(F)F)ccc2Cl)nc2ccccc2c1=O` (stereo not given) showed an Inhibition of 3%.
In the case of `CCc1ccc(C2CCN(CCCCNC(=O)c3ccc(NC(=O)c4ccc(Cl)cc4)cc3)CC2)c(OCCO)c1`, the Inhibition is reported as 94%.
`CN(C)C=Nc1ccc(OCCCCCCOc2ccc(N=CN(C)C)cc2)cc1.Cc1ccc(S(=O)(=O)O)cc1` was tested, and the Inhibition was 26%.
`Fc1cccc(C=NN=c2cc[nH]c3ccc(C(F)(F)F)cc23)c1` gave an Inhibition of 0%.
Compound `COc1ccc2nccc(N3CCC(CCNCc4ccc5c(n4)NC(=O)CS5)CC3)c2n1.Cl` has an Inhibition of 32%.
`c1ccc(CCNc2ncnc3c2[nH]c2ccccc23)cc1` gave an Inhibition of 50%.
Compound `CCc1ccc(CN2CCCCC(NC(=O)c3cc(-c4ccccc4F)cs3)C2)cc1.O=C(O)C(F)(F)F` (stereo not given) has an Inhibition of 25%.
Compound `O=C(/C=C/c1ccc(C(F)(F)F)cc1)NCCCCCN1CCN(C(=O)Nc2ccc(F)c(Cl)c2)CC1` has an Inhibition of 35%.
`Cc1cccc(-c2cccc(CNc3nc(NCCc4ccc(O)cc4)nc(N4CCNCC4)n3)c2)c1.O=C(O)C(F)(F)F` showed an Inhibition of 50%.
Work on `COc1ccc(Cl)cc1NC(=O)CN(C)C(=O)c1cnn(-c2ccccc2)n1` yielded an Inhibition of 0%.
`COc1ccccc1CCNc1ncc(F)c(N[C@@H](Cc2ccccc2)C(=O)NCCc2ccccc2)n1.O=C(O)C(F)(F)F` showed an Inhibition of 7%.
With `COc1ccc(-c2ccc(NC(=O)c3ccc(Cl)cc3)cc2)cc1CN1CCC(O)CC1.O=C(O)C(F)(F)F` the Inhibition was 20%.
